The source of these data is PubChem BioAssay (NCATS).

Records with an inconclusive call do not appear. Entries that show only a call come without a potency. Active and inactive are the calls of the source. Calls follow the shape of the dose curve; as a rule, active = well fitted cell-killing curve with a large enough effect; inconclusive = small, poorly fitted or top-dose-only effect, or effect the other way; inactive = flat fitted curve, though single readings scatter.

For the test, the system named is Es-2. Nature of the test: Primary qHTS to identify gynecologic anti-cancer compounds using libraries of approved drugs and bioactive compounds (AID 1345084). Also: nearly all actives have a fitted effect of over 55% in size. The settings on record: Gynecologic cancer cell panel viability, ATPlite luminescence, 48 h; series mostly up to 57.5 µM. The method, boiled down: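 Five-point cytotoxicity, 48 h drug exposure at 37 C, 5% CO2, on cells seeded 16 h beforehand. ATP content read by ATPlite luminescence.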
In general terms: qHTS replaces the single test concentration by a dilution series.
As to `CC1(C)CCC(C)(C)c2cc3c(cc21)Sc1ccccc1N=C3c1ccc(C(=O)O)cc1`, the Potency entry was “inactive”.

As for `O=C(O)c1n[nH]c2c1C[C@H]1C[C@@H]21`, the Potency entry is “inactive”.

As for `COc1cc(C2Oc3c(O)cc(CCCO)cc3C2CO)ccc1O[C@H]1O[C@H](C)[C@@H](O)[C@H](O)[C@@H]1O` (stereo partly drawn), the Potency entry was “inactive”.

With `CC(=C/C(=O)O)/C=C/[C@]1(O)[C@@]2(C)CO[C@]1(C)C[C@H](O[C@@H]1O[C@H](CO)[C@@H](O)[C@H](O)[C@H]1O)C2`, the Potency entry was “inactive”.

In the case of `CC1(C)CC[C@]2(C(=O)O)CC[C@]3(C)C(=CCC4[C@@]5(C)C[C@H](O)[C@H](O[C@@H]6OC[C@H](O)[C@H](O)[C@H]6O)[C@@](C)(CO)C5CC[C@]43C)[C@@H]2C1` (stereo partly drawn), the Potency entry was “inactive”.

Regarding `C1CCN2CC3C[C@@H](CN4CCCC[C@@H]34)[C@H]2C1`, the Potency entry is “inactive”.

On to `COc1ccc(C)c2sc(NC(=O)c3ccncc3)nc12`, for which the Potency result was “inactive”.

`CC(C)[C@@H](C)/C=C/[C@@H](C)[C@H]1CC[C@H]2C3=CC=C4C[C@@H](O)CC[C@]4(C)[C@H]3CC[C@]12C`: the Potency entry was “inactive”.

As to `COc1ccccc1CC(C(=O)O)N(C)C(=O)c1ccccc1` (stereo not drawn), the Potency result was “inactive”.

On to `C=C1[C@@H]2[C@H]3OC(=O)C(=C)[C@@H]3CC[C@@](C)(O)[C@@H]2C[C@@H]1O[C@@H]1O[C@H](CO)[C@@H](O)[C@H](O)[C@H]1O`, for which the Potency entry is “inactive”.

On to `COCCCNCC1COc2ccccc2O1` (stereo not drawn), for which the Potency entry was “inactive”.

In the case of `COc1cc(/C=C/C(=O)OC2CC(OC(C)=O)C(OC(C)=O)C3C2CCC2C(=O)OC(c4ccoc4)CC23C)ccc1O[C@@H]1O[C@H](CO)[C@@H](O)[C@H](O)[C@H]1O` (stereo partly drawn), the Potency result is “inactive”.

In the case of `CO[C@@H]1CC[C@H](OC[C@]2(COC(=O)c3ccc(C)[nH]3)[C@H](OC(C)=O)CC[C@@]3(C)[C@@H]4CC=C(C)[C@@H](C5=C(O)C(=O)OC5O)[C@]4(C)CC[C@@H]32)O[C@H]1C` (stereo partly drawn), the Potency entry was “inactive”.

For the molecule `C=C1CCC2C(OC(=O)C2(O)COC(C)=O)C2C(=C)C(O)CC12` (stereo not drawn), the Potency result was “inactive”.

Regarding `CC1=C2C=C(CO)C(CO)CCC2(C)CCC1=O` (stereo not drawn), the Potency entry was “inactive”.

Take `C=C1[C@H]2CC[C@]3(O)[C@@](CC[C@@H]4[C@](C)(C(=O)O)CCC[C@]43C)(C2)[C@H]1OC(=O)/C(C)=C\C`: the Potency entry was “inactive”.

For `O=C(O[C@H]1[C@@H]2C=CO[C@@H](O[C@@H]3O[C@H](CO)[C@@H](O)[C@H](O)[C@H]3O)[C@@H]2[C@@]2(CO)O[C@@H]12)c1ccc(O)cc1`, the Potency entry is “inactive”.

As to `CC(C)(O)/C=C1/C(=O)C(C)(C)C(=O)C(C)(C)C1(O)O[C@@H]1O[C@H](COC(=O)c2cc(O)c(O)c(O)c2)[C@@H](O)[C@H](O)[C@H]1O` (stereo partly drawn), the Potency result is “inactive”.

For the molecule `CN1CC[C@@H](NC(=O)Nc2ccc(C#N)cc2)C[C@@H]1c1nc2ccccc2[nH]1`, the Potency entry is “inactive”.

With `C[C@H]1[C@H](C)CC[C@]2(C(=O)O[C@@H]3O[C@H](CO)[C@@H](O)[C@H](O)[C@H]3O)CC[C@]3(C(=O)O)C(=CCC4[C@@]5(C)CC[C@H](O[C@@H]6O[C@H](CO)[C@@H](O)[C@H](O)[C@H]6O)C(C)(C)C5CC[C@]43C)[C@H]12` (stereo partly drawn), the activity change, negative = cytotoxicity is -10.9% [at 11.6 µM] (inactive).

Consider `c1nc(NC2CCCCCC2)c2cc(CNC[C@H]3CCCO3)sc2n1`, for which the Potency entry was “inactive”.

`CCNC(=O)[C@H]1O[C@H](n2cnc3c(NCC(c4ccccc4)c4ccccc4)nc(C(=O)NCCNC(=O)NC4CCN(c5ccccn5)CC4)nc32)[C@H](O)[C@@H]1O`: the Potency entry is “inactive”.

In the case of `CC1CC(=O)C2=C(O1)OC1(C)CCC3C(C)(C)C=CC(=O)C3(C)C1C2` (stereo not drawn), the Potency entry is “inactive”.

For the molecule `COc1ncc(-c2ccc3c(Nc4cc(Oc5cc(F)cc(F)c5)cc(C(=O)O)c4)c(S(=O)(=O)NC4CC4)cnc3c2)c(OC)n1`, the Potency result was “inactive”.

As to `CC(=O)O[C@@H]1[C@H]2[C@@H](OC(=O)c3ccccc3)[C@@H](C)C[C@]2(O)[C@H](OC(C)=O)[C@@]2(C)[C@@H]3CC(C)(C)C(=O)[C@]3(OC(C)=O)C[C@@]12C`, the Potency result is “inactive”.

As to `COc1ccc(/C=C/C(=O)O[C@@H]2[C@@H](OC(C)=O)[C@@H](OC(C)=O)[C@H](O[C@H]3[C@@H]4C=CO[C@@H](O[C@@H]5O[C@H](CO)[C@@H](O)[C@H](O)[C@H]5O)[C@@H]4[C@@]4(CO)O[C@@H]34)O[C@H]2C)cc1O`, the Potency entry is “inactive”.

For the molecule `CC1=CC(=O)OC(C)(CC(C)(O)C(=O)O)C1` (stereo not drawn), the Potency result is “inactive”.

Consider `O=C(OCc1cccc(O)c1O[C@@H]1O[C@H](CO)[C@@H](O)[C@H](O)[C@H]1O)C1(O)C(=O)C2C=CC1C1C=CC(=O)C(O)(C(=O)OCc3cccc(O)c3O[C@@H]3O[C@H](CO)[C@@H](O)[C@H](O)[C@H]3O)C21` (stereo partly drawn), for which the activity change, negative = cytotoxicity was 2.61% [at 11.6 µM] (inactive).

As to `C[C@H]1[C@H](C)CC[C@]2(C(=O)O)CC[C@]3(C)C(=CC[C@@H]4[C@@]5(C)C[C@@H](O)[C@H](O)[C@@](C)(CO)[C@@H]5CC[C@]43C)[C@H]12`, the Potency entry is “inactive”.

For the molecule `COc1cc(C[C@H]2COC(=O)[C@@H]2Cc2ccc(O)c(OC)c2)ccc1O`, the Potency entry is “inactive”.

In the case of `COC(=O)C1=CO[C@@H](O[C@@H]2O[C@H](CO)[C@@H](O)[C@H](O)[C@H]2O)[C@@H]2[C@@](C)(O)[C@@H](O)C[C@]12O`, the Potency result was “inactive”.

With `C/C(=C\CCC(C)(O)c1ccc(C)cc1)C(=O)O` (stereo not drawn), the Potency entry was “inactive”.

For `C/C=C(\C)C(=O)O[C@H]1[C@H](O)[C@]2(COC(C)=O)[C@H](O)C[C@]3(C)C(=CCC4[C@@]5(C)CC[C@H](O[C@@H]6O[C@H](C(=O)O)[C@@H](O[C@@H]7O[C@H](CO)[C@@H](O)[C@H](O)[C@H]7O)[C@H](O)[C@H]6O[C@@H]6O[C@H](CO)[C@@H](O)[C@H](O)[C@H]6O)[C@](C)(CO)C5CC[C@]43C)[C@@H]2CC1(C)C` (stereo partly drawn), the activity change, negative = cytotoxicity was 5.46% [at 11.6 µM] (inactive).

Consider `COC1=Cc2c(nc3n(c2=O)C(C)C(=O)NC3(O)C(C)C)OC=C1` (stereo not drawn), for which the Potency result was “inactive”.

Regarding `COc1c(C(CC(C)C)OC(C)=O)ccc(Oc2c(O)cc(C)cc2/C=C/C(C)=O)c1C(=O)O` (stereo not drawn), the Potency entry is “inactive”.

Regarding `COc1cc(O[C@@H]2O[C@H](CO)[C@@H](O)[C@H](O)[C@H]2O)c(CCC(=O)OC[C@H]2O[C@@H](Oc3cc(OC)c(C4OC(=O)C(C)(O)C4O)cc3CCC(=O)O)[C@H](O)[C@@H](O)[C@@H]2O)cc1C1OC(=O)C(C)(O)C1O` (stereo partly drawn), the activity change, negative = cytotoxicity was 12.3% [at 11.6 µM] (inactive).

Take `CC1CC(O)CC(C)(C)C1(O)CCO` (stereo not drawn): the Potency result was “inactive”.

Regarding `CC(=O)c1c(O)cc2c(c1C)C(=O)CC(O)C2` (stereo not drawn), the Potency result is “inactive”.
